Assay [1] deals with Tyrosine-protein kinase SYK (Homo sapiens) (UniProt P43405). Conditions: at 1 µM.
Assay [2] has as its target T1, Tyrosine-protein kinase Tec (Homo sapiens) (UniProt P42680).
T1 sequence (whole entry): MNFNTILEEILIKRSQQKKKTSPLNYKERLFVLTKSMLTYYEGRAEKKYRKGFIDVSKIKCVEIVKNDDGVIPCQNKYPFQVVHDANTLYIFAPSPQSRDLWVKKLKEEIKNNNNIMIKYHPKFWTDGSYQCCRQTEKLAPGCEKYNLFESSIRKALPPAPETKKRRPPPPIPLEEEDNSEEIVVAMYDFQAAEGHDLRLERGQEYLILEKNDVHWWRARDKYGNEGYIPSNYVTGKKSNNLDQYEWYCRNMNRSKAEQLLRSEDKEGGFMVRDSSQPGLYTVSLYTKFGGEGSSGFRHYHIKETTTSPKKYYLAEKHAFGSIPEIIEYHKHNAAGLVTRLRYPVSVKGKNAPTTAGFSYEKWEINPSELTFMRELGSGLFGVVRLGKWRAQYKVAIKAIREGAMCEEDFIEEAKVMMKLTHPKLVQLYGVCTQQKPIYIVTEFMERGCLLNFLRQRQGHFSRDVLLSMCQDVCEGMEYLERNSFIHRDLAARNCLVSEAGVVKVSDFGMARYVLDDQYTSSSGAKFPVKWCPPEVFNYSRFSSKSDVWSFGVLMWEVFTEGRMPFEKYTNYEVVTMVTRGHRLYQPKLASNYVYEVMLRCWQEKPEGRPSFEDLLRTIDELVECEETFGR
Conditions: at 0.1 µM.

The target of assay [3] is T1, Tyrosine-protein kinase Tec (Homo sapiens). Conditions: at 1 µM.
In assay [4] the target is Angiopoietin-1 receptor (Homo sapiens) (UniProt Q02763). Conditions: at 0.1 µM.
Chain of Angiopoietin-1 receptor (Homo sapiens) (Q02763 whole entry): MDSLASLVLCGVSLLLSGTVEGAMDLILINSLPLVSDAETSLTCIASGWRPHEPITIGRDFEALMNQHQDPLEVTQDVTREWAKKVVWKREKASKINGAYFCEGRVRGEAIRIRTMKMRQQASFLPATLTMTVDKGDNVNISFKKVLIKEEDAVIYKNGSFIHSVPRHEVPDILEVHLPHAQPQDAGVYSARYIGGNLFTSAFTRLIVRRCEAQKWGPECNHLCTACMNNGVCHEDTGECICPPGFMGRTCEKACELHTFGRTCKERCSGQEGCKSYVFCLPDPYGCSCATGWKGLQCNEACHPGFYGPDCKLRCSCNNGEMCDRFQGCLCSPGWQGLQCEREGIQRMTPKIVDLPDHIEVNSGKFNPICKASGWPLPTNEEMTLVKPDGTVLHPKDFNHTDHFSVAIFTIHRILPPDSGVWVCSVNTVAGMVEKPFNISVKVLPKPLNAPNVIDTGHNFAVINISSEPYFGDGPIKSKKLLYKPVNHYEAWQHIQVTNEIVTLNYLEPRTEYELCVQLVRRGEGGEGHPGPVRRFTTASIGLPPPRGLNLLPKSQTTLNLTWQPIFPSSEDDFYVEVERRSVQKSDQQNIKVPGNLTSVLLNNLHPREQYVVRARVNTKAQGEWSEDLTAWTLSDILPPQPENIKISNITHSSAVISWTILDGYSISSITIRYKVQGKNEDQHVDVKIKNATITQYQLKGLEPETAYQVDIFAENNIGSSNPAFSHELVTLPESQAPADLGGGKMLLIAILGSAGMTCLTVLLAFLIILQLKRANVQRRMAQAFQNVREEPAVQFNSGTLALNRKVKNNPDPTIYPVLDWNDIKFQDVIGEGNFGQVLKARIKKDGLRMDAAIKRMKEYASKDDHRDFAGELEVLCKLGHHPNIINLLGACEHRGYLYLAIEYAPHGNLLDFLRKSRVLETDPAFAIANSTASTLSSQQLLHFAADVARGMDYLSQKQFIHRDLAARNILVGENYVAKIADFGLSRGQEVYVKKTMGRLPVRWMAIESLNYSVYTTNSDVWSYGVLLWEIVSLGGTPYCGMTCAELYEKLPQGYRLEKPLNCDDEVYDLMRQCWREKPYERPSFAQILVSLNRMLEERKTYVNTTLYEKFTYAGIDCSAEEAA
The target is the same in assay [5]. Conditions: at 1 µM.
Assay [6] addresses T2, Non-receptor tyrosine-protein kinase TNK1 (Homo sapiens) (UniProt Q13470).
T2 sequence (whole entry): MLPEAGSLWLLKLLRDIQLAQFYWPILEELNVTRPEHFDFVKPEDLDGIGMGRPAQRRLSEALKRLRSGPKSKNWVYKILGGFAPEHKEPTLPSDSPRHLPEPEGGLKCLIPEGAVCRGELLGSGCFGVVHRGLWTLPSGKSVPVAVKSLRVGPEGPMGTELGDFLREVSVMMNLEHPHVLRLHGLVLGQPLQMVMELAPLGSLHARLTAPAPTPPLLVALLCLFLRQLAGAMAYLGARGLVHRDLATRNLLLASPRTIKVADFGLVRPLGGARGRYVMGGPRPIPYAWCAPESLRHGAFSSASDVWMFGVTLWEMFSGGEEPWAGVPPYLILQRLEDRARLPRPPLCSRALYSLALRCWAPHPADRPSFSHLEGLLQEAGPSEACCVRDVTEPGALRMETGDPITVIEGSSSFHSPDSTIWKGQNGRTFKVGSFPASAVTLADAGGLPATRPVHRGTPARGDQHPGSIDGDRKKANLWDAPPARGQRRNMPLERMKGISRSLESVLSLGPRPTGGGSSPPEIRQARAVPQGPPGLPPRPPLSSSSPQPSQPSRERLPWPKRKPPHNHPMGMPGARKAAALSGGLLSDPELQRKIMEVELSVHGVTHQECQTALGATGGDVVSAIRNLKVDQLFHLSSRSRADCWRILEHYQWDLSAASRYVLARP
Conditions: at 0.1 µM.

Assay [7] concerns the target T2, Non-receptor tyrosine-protein kinase TNK1 (Homo sapiens). Conditions: at 1 µM.
Assay [8] deals with Activated CDC42 kinase 1 (Homo sapiens) (UniProt Q07912). Conditions: at 0.1 µM.
Chain of Activated CDC42 kinase 1 (Homo sapiens) (Q07912 whole entry, looked up): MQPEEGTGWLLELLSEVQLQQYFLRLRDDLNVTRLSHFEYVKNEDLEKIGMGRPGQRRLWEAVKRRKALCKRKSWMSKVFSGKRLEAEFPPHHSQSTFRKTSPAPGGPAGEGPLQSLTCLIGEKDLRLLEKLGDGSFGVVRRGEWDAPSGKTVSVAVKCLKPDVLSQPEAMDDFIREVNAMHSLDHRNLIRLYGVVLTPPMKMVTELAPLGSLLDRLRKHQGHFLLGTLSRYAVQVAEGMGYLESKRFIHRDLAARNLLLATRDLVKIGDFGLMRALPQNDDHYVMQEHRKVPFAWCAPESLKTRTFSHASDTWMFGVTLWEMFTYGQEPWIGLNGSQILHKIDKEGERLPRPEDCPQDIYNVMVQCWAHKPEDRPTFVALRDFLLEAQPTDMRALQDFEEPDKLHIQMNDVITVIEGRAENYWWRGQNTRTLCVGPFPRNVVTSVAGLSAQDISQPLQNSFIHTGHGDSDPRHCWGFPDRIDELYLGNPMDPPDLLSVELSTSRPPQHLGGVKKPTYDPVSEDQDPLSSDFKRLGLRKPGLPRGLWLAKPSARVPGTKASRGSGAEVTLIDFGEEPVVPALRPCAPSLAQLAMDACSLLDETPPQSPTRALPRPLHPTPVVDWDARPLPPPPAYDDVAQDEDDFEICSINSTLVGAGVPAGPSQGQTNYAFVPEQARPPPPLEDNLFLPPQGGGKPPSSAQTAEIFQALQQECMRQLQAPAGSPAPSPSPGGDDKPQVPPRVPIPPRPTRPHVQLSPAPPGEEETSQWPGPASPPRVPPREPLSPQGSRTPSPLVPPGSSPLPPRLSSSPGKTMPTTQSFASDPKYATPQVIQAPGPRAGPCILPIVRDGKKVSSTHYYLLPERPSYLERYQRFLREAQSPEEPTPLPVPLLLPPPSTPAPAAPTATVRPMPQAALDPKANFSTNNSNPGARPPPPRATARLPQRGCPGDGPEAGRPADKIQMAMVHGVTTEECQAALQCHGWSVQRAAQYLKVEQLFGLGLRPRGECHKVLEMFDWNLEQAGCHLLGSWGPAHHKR
Assay [9] shares this target. Conditions: at 1 µM.
Assay [10] concerns the target High affinity nerve growth factor receptor (Homo sapiens) (UniProt P04629). Conditions: at 0.1 µM.
Assay [11] has the same target. Conditions: at 1 µM.
Assay [12] deals with BDNF/NT-3 growth factors receptor (Homo sapiens) (UniProt Q16620). Conditions: at 0.1 µM.
Chain of BDNF/NT-3 growth factors receptor (Homo sapiens) (Q16620 32-822 limits assumed): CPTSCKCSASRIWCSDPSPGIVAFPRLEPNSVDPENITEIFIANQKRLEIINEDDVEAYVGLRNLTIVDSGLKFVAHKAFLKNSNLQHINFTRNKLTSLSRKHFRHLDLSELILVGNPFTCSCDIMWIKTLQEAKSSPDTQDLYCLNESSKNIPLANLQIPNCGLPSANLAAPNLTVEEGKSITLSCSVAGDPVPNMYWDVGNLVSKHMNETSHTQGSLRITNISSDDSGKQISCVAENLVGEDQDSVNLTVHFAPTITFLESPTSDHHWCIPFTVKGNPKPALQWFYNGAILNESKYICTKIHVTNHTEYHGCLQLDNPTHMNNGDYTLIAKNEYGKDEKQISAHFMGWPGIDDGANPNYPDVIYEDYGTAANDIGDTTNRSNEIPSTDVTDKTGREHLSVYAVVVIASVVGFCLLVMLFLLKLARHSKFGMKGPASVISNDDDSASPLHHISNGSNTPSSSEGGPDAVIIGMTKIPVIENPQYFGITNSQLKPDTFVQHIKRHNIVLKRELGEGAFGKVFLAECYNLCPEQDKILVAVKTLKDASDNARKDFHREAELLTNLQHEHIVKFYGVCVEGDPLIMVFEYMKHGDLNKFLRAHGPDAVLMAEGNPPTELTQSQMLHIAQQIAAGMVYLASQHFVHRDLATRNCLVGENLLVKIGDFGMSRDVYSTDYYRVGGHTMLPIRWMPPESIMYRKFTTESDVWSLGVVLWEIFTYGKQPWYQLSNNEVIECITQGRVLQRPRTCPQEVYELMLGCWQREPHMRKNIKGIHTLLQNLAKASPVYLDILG
Assay [13] shares this target. Conditions: at 1 µM.
Assay [14] addresses NT-3 growth factor receptor (Homo sapiens) (UniProt Q16288). Conditions: at 0.1 µM.
Assay [15] shares this target. Conditions: at 1 µM.
For assay [16], the target named is T3, Tyrosine-protein kinase TXK (Homo sapiens) (UniProt P42681).
T3 sequence (whole entry): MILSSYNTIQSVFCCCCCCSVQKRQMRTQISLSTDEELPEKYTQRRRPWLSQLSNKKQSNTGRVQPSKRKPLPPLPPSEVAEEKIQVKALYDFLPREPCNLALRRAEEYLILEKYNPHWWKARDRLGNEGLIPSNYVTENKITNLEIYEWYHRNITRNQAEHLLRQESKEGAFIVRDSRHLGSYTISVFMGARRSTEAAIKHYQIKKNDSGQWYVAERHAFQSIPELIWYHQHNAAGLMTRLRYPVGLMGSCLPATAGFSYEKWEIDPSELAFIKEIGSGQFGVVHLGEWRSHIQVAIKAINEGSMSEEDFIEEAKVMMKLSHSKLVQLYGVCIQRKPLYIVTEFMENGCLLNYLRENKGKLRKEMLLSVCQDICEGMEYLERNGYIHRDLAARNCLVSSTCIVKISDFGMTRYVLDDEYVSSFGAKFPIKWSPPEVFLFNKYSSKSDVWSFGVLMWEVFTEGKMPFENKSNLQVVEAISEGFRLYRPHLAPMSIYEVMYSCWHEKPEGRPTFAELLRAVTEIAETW
Conditions: at 0.1 µM.

Assay [17] addresses T3, Tyrosine-protein kinase TXK (Homo sapiens). Conditions: at 1 µM.
Assay [18] concerns the target Non-receptor tyrosine-protein kinase TYK2 (Homo sapiens) (UniProt P29597). Conditions: at 0.1 µM.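 Further: each value is a mean of the inhibition readings.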
Assay [19] deals with T4, Dual specificity protein kinase TTK (Homo sapiens) (UniProt P33981).
T4 sequence (whole entry): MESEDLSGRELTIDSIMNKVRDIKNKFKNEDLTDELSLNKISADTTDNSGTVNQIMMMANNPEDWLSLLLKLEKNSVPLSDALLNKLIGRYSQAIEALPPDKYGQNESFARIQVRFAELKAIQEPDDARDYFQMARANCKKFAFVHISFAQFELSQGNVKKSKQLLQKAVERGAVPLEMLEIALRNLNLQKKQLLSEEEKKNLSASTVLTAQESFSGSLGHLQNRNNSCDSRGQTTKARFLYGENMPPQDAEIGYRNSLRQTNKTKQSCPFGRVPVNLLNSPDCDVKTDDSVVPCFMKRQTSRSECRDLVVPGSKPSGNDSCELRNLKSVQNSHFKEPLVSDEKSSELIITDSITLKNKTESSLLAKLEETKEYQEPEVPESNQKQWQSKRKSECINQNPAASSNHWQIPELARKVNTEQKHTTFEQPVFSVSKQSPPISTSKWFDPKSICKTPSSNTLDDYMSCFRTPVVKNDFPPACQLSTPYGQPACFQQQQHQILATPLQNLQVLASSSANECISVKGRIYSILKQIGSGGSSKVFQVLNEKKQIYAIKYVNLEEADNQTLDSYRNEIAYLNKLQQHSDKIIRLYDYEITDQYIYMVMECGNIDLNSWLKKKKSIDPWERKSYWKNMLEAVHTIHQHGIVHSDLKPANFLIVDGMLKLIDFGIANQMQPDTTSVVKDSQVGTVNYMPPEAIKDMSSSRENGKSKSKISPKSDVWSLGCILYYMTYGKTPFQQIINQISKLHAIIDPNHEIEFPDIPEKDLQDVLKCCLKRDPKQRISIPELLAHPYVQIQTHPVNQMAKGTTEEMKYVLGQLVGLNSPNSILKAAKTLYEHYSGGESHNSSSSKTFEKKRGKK
Conditions: at 1 µM.

Assay [20] has as its target T5, Aurora kinase A (Homo sapiens) (UniProt O14965).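 Further: each reported value is a mean percent inhibition of Aurora-A.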
T5 sequence (whole entry): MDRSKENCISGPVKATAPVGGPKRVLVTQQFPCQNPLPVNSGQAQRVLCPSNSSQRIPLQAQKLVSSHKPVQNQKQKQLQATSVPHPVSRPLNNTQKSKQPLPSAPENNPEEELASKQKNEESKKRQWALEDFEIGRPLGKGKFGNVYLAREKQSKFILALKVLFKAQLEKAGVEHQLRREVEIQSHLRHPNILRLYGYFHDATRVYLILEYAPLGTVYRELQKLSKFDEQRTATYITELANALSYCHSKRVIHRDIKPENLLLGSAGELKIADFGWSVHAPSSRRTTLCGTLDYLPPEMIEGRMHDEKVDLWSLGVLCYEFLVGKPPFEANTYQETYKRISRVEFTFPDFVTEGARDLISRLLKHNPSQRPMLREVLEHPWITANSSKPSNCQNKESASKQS
Conditions: at 0.1 µM.

Chain of High affinity nerve growth factor receptor (Homo sapiens) (P04629 33-796 limits assumed): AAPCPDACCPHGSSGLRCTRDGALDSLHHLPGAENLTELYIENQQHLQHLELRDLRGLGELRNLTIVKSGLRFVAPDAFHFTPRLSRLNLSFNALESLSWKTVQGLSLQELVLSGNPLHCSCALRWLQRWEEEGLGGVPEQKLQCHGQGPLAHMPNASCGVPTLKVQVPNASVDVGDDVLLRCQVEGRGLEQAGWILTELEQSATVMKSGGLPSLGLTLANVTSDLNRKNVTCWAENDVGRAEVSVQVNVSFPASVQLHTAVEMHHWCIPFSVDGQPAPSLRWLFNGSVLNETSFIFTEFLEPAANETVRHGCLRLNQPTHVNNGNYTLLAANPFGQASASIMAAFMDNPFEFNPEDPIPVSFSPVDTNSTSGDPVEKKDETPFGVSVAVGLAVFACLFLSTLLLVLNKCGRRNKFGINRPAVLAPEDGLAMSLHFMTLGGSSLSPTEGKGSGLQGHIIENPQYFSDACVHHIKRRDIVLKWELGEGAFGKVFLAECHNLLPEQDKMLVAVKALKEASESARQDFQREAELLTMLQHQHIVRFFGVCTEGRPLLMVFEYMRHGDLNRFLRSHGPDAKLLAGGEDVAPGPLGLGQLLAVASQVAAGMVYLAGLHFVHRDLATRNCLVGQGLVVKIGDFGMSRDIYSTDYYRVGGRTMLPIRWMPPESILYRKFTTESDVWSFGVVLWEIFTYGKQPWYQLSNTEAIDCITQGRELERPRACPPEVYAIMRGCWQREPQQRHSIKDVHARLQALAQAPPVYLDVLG
Chain of NT-3 growth factor receptor (Homo sapiens) (Q16288 32-839 limits assumed): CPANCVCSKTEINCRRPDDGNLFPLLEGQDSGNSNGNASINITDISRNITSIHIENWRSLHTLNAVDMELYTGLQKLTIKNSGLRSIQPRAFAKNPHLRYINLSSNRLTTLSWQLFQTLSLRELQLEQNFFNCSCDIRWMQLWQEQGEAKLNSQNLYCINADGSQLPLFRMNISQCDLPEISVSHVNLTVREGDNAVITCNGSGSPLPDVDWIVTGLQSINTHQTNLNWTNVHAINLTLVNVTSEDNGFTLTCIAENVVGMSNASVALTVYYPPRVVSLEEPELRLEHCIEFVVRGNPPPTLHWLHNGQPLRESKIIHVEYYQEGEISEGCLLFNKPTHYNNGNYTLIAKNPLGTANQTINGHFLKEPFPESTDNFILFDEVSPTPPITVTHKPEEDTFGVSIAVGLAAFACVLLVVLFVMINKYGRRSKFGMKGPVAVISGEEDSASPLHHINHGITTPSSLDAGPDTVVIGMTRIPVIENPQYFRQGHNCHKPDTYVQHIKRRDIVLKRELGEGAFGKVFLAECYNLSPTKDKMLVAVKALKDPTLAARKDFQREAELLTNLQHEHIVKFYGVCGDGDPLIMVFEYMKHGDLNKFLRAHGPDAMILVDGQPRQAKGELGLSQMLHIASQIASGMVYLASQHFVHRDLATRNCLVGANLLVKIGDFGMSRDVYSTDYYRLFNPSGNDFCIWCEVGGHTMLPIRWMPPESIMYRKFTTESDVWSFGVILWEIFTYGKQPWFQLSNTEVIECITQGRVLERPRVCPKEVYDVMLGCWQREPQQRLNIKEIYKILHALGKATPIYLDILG

As for `NS(=O)(=O)c1ccc(N/N=C2\C(=O)Nc3ccc(-c4cnco4)cc32)cc1`, the inhibition (as a rule, the relative decrease from the control value, in per cent) in assay [1] is -1.05%; in assay [2], -1.76%; in [3] it was 4.09%; in assay [4], 3.92%; in assay [5], 4.65%; in assay [6] it was 9.41%. The inhibition in assay [7] was 44.4%; in [8], -0.82%; in [9], 0.92%; in assay [10] it was 4.49%; in [11] it was 36.1%; in assay [12], 9.38%. Further, the inhibition in assay [13] is 46.4%; in assay [14], 13.3%; in assay [15] it was 51.9%; in assay [16], -3.23%; in assay [17], 0.12%; in assay [18], -0.2%. The inhibition in assay [19] amounted to 52.8%; in assay [20], 1.82%.
Regarding `c1ccc(Oc2ccc(Nc3ncc(-c4ccccc4)o3)cc2)cc1`, the inhibition in [1] was 2.28%; in [2], 2.6%; in assay [3] it was 2.98%; in [4] it was 0.12%; in assay [5] it was 1.44%; in assay [6], 0.99%. The inhibition in assay [7] was determined as 3.43%; in [8], 0.99%; in [9], 2.91%; in [10], 1.43%; in assay [11] it was 3.28%; in assay [12] it was 0.87%. Also, the inhibition in [13] is 2.96%; in assay [14], 0.46%; in assay [15], 1.12%; in assay [16] it was 1.51%; in [17], 3.57%; in [18] it was -0.13%. In addition, the inhibition in [19] was 5.67%; in assay [20], 1.36%.
On to `CNC(=O)c1cncc(/C=C/c2c(C)cccc2C)c1`, for which the inhibition in [1] is -0.51%; in assay [2], 5.68%; in assay [3] it was 38.2%; in [4], -0.16%; in [5], 7.69%; in assay [6], 0.82%. The inhibition in [7] was found to be 16.5%; in assay [8] it was 0.76%; in assay [9], 9.44%; in assay [10], 3.36%; in assay [11], 0.47%; in [12] it was 0.05%. Besides, the inhibition in assay [13] is 0.22%; in assay [14], 0.47%; in assay [15], 1.16%; in assay [16], 5.71%; in assay [17] it was 35.6%; in [18] it was -0.15%. For the same compound, the inhibition in assay [19] is 5.33%; in assay [20], -1.77%.
For `Fc1ccc(-c2ncn(C3CCNCC3)c2-c2ccnc(Oc3ccc4c(c3)OCO4)n2)cc1`, the inhibition was -5.42% in assay [1]; 2.04% in [2]; 5.37% in [3]; 7.45% in [4]; 12.3% in assay [5]; 3.93% in assay [6]. The inhibition is 7.31% in assay [7]; 1.16% in assay [8]; 1.77% in assay [9]; 1.21% in assay [10]; 4.38% in assay [11]; 5.44% in [12]. Moreover, the inhibition in assay [13] was 5.76%; in assay [14], 4.02%; in assay [15], 7.26%; in [16] it was 0.33%; in assay [17], 3.68%; in assay [18], -2.53%. Also, the values for the inhibition in assay [19] and in assay [20] were 9.25% and 4.04%, respectively.
Take `CCc1nccc2c1nc(-c1nonc1N)n2CC`: the inhibition came to 10.7% in assay [1]; 1.47% in assay [2]; 5.82% in assay [3]; 2.53% in assay [4]; 5.08% in assay [5]; 0.71% in assay [6]. The inhibition in [7] is -5.44%; in assay [8], -0.52%; in assay [9], -0.83%; in assay [12], 3.6%; in assay [13], -1.57%; in [14] it was 0.15%. In addition, the inhibition in assay [15] is -0.85%; in assay [16] it was 3.63%; in assay [17], 7.06%; in assay [18], 1.46%; in assay [19], 2.94%; in assay [20], 2.35%.
Regarding `NS(=O)(=O)c1ccc(Nc2cc(-c3ccc(O)c(F)c3)n[nH]2)cc1`, the inhibition in [1] is -1.99%; in assay [2], -1.66%; in [3] it was 0.4%; in [4] it was 2.97%; in assay [5] it was 21.7%; in [6], -4.31%. Besides, the inhibition is 24.3% in assay [7]; -1.31% in [8]; -1.02% in assay [9]; 5.68% in [10]; 36.2% in assay [11]; 6.06% in assay [12]. Moreover, the inhibition in assay [13] was 36.7%; in assay [14], 10.5%; in assay [15], 47.7%; in [16], -1.15%; in assay [17] it was -0.33%; in [18], 0.21%. For the same compound, the inhibition was 10% in assay [19] and -2.14% in [20].
As for `O=C(NCC1CC1)c1ccc(-c2cccc(C(=O)NC3CC3)c2)cc1`, the inhibition is -1.45% in [1]; 2.57% in assay [2]; 6.01% in [3]; 2.21% in assay [4]; 6.47% in [5]; 1.89% in assay [6]. Further, the inhibition in assay [7] was -2.48%; in [8], 0.86%; in assay [9], 1.39%; in [10], 4.07%; in assay [11], 0.79%; in assay [12], 0.56%. The inhibition in assay [13] is -1.04%; in [14] it was 2.02%; in [15] it was -1.15%; in [16], 2.43%; in assay [17], 5.31%; in [18] it was -2.99%. Moreover, the inhibition in assay [19] came out at 3.09%; in assay [20] it was 1.42%.
